Rows were chosen to be rich in hits. Some 0.26% of all compounds tested hit in one or more screens of this group.
PKD1 inh: blocks activity of human protein kinase D1; Q15139; PKD1 kinase fluorescence polarization assay; inhibition, % (test concentration not listed); 0.056% of 200,000 active; AID 797; in the data active = inhibition above about 50%
Bim-Bcl-2: inhibitors of Bim-Bcl-2 interaction, human | P10415 | Bead-based flow cytometry, Bim peptide-Bcl-2 binding | inhibition, % at 10 µM | 0.06% of 190,000 active | AID 950; in the data active = inhibition above about 40%;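 also: 0% = no compound wells with probe peptide and 100% = reference peptide inhibitor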
Target sequence (P10415 whole entry, looked up): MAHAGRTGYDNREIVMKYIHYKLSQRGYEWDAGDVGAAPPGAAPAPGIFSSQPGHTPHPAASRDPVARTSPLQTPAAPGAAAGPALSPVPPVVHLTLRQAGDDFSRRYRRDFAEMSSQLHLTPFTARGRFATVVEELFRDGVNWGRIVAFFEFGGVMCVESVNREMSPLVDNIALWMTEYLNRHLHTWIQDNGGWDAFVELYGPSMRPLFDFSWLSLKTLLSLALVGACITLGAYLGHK
Bcl-XL Bim block: human Bim-Bcl-XL interaction inhibition | Q07817 | Bim peptide-Bcl-XL binding, bead flow cytometry, fluorescence | inhibition, % at 10 µM | 0.04% of 190,000 active
Bim-Bcl-B: human Bim-Bcl-B interaction inhibition | Q9HD36 | 0.073% of 190,000 active | bead-based flow cytometry, Bim peptide-Bcl-B binding | inhibition, % at 10 µM;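 also: 0% = tracer peptide without compound and 100% = reference inhibitor peptide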
Target sequence (Q9HD36 whole entry, looked up): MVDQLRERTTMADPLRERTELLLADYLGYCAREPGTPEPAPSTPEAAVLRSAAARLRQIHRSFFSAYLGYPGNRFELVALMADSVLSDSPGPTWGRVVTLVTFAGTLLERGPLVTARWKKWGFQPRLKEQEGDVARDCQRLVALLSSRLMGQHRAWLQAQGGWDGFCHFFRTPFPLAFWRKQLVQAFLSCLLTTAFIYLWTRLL
Bcl-W Bim block: inhibitors of Bim-Bcl-W interaction, human; 0.02% of 190,000 active; bead-based flow cytometry, Bim peptide-Bcl-W binding; AID 952; Q92843; inhibition, % at 10 µM;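 also: 0% = bound tracer without compound and 100% = peptide blocker; higher means less fluorescent Bim peptide bound to Bcl-W beads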
Bim-Bfl-1: disrupts Bim binding to human Bfl-1. Bead-based flow cytometry, Bim-Bfl-1 binding inhibition. inhibition, % at 10 µM. Q16548. 0.12% of 190,000 active;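 also: 0% = wells without compound plus tracer and 100% = blocker peptide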
An asterisk follows results filed as active; · = no result shown. Rule as the data show it, unless noted: active = inhibition above about 40%.

SMILES	PKD1 inh	Bim-Bcl-2	Bcl-XL Bim block	Bim-Bcl-B	Bcl-W Bim block	Bim-Bfl-1
CCC(OC(=O)c1cccs1)C(=O)NCc1ccc(C)cc1 (configuration not stated)	-5.0	0.0	-2.0	0.0	2.0	0.0
Nc1c(C(=O)NC2CC2)sc2nc3c(c(-c4ccco4)c12)CC/C3=C/c1ccco1	-2.2	43.0*	29.0	34.0	34.0	56.0*
O=C(Nc1ccc2snnc2c1)Nc1cccc2ccccc12	0.7	-3.0	0.0	-5.0	2.0	-6.0
c1ccc(CNc2nc(N3CCOCC3)nc(N3CCOCC3)n2)cc1	-0.6	-7.0	-1.0	-3.0	0.0	-2.0
Clc1nc(NCc2cccnc2)nc(N2CCOCC2)n1	-4.7	23.0	49.0*	73.0*	47.0*	22.0
CC(C)(C=O)C1=CC(=O)c2ccccc2C1=O	5.6	2.0	2.0	15.0	9.0	49.0*
O=C(NC1=C(NC2CCS(=O)(=O)C2)C(=O)c2ccccc2C1=O)c1ccccc1 (configuration not stated)	-4.9	11.0	5.0	7.0	22.0	56.0*
Cc1ccc(NC(=O)N/C=C/c2ccco2)cc1	4.5	-12.0	-2.0	-6.0	0.0	-13.0
COc1ccc(Cn2c(=O)[nH]c3cc(C(=O)NC4CCCC4)ccc3c2=O)cc1	55.9*	-5.0	-2.0	-4.0	0.0	-4.0
COc1ccccc1Cn1nnc2c(=O)[nH]c(C3CCN(C(=O)c4ccc(F)cc4)CC3)nc21	-2.9	-1.0	2.0	57.0*	5.0	-1.0
O=C(CN1CCN(S(=O)(=O)c2ccc3ccccc3c2)CC1)Nc1ccc2c(c1)CCC2	-2.7	-5.0	-2.0	-4.0	-1.0	-1.0
CC(NCc1ccc(-c2ccccc2)cc1)C(O)c1ccccc1 (configuration not stated)	0.8	30.0	40.0*	15.0	24.0	39.0
Nc1ccc(N2CCN(CCCCN3C(=O)C4CCCN4C3=O)CC2)cc1 (configuration not stated)	-3.8	12.0	24.0	63.0*	25.0	8.0
CC(=O)OCCNc1cc(SCc2ccco2)c2nonc2c1[N+](=O)[O-]	12.0	-1.0	-5.0	-11.0	2.0	13.0
CC1Cc2ccccc2N1c1ncnc(N)c1[N+](=O)[O-] (configuration not stated)	67.6*	-1.0	-2.0	-1.0	-4.0	3.0
COc1ccccc1Cn1nnc2c(=O)[nH]c(C3CCN(C(=O)c4ccccc4Cl)CC3)nc21	-7.7	-6.0	0.0	12.0	3.0	-12.0
Cc1ccccc1N1CCN(CCCCN2C(=O)C3CCCN3C2=O)CC1 (configuration not stated)	6.0	0.0	-7.0	-2.0	-1.0	1.0
Cc1ccc(-n2c3c(cc(C(=O)NCc4ccco4)c2=O)C(=O)CC(C)(C)C3)cc1	-5.9	-3.0	0.0	-10.0	3.0	-7.0
CN(C)[C@@H]1C(=O)C(C(=O)NCN2CCCC2)=C(O)[C@@]2(O)C(=O)C3=C(O)c4c(O)cccc4[C@@](C)(O)C3CC12 (some centres not stated)	22.7	37.0	10.0	43.0*	21.0	19.0
Cc1c(C(=O)NCc2ccc3c(c2)cc(C)n3C)cccc1[N+](=O)[O-]	2.0	-1.0	-5.0	-6.0	-2.0	-2.0
COc1ccc(C(=O)NC(=S)N2CCNC(=O)C2)cc1Br	-4.4	79.0*	4.0	70.0*	3.0	71.0*
Cc1ccc(-c2nnc(Cc3ccc(Cl)cc3)o2)cc1	-12.2	92.0*	28.0	87.0*	35.0	67.0*
COc1ccc2c3c(cccc13)C(=O)N(O)C2=O	1.8	-6.0	4.0	1.0	5.0	-15.0
COc1ccc(-c2ccccc2)cc1NCc1ccc(OC)c(OC)c1	4.5	-5.0	-8.0	-6.0	-4.0	-2.0
O=C1CCCC2(O)C1C(c1cccc(Br)c1)NC(=O)N2Cc1ccccc1 (configuration not stated)	-8.7	39.0	49.0*	39.0	39.0	38.0
SMILES	PKD1 inh	Bim-Bcl-2	Bcl-XL Bim block	Bim-Bcl-B	Bcl-W Bim block	Bim-Bfl-1
COc1cccc(CC2(CO)CCCN(Cc3sc(N4CCCC4)nc3Cl)C2)c1 (configuration not stated)	4.8	-1.0	-5.0	-6.0	0.0	-4.0
CCN(CC)CCN(C(=O)c1ccc(N2C(=O)CCC2=O)cc1)c1nc2cc3c(cc2s1)OCCO3	6.4	43.0*	1.0	36.0	4.0	32.0
O=C1CN(C(=S)NC(=O)c2ccc(-c3ccccc3)cc2)CCN1	-6.2	3.0	-1.0	-40.0	0.0	8.0
CC(O)CNCc1ccc(-c2ccccc2)cc1 (configuration not stated)	12.5	2.0	0.0	0.0	2.0	-1.0
Cc1ccc(NC(=O)C/C(N)=N/OC(=O)c2ccccc2)cc1	0.6	73.0*	2.0	64.0*	0.0	51.0*
COc1ccccc1Cn1nnc2c(=O)[nH]c(C3CCN(C(=O)c4ccc(C)cc4)CC3)nc21	1.9	-1.0	-3.0	50.0*	-2.0	-1.0
CC(=O)Oc1ccccc1N(C(C)=O)S(=O)(=O)c1cccc([N+](=O)[O-])c1	-7.6	-5.0	-4.0	-4.0	-1.0	-5.0
CC12CCC(C)(c3nc4ccccc4nc31)C2(C)C	-1.1	1.0	0.0	0.0	-1.0	-2.0
COc1c(O)ccc(C2NC(=O)NC(C)=C2C(=O)Nc2ccccc2C)c1[N+](=O)[O-] (configuration not stated)	-2.4	-3.0	-3.0	-7.0	-1.0	-6.0
CN(C)S(=O)(=O)c1cccc(-c2nn(-c3ccccc3)cc2/C=C2\SC(=S)NC2=O)c1	-3.7	31.0	43.0*	55.0*	37.0	41.0*
COC(=O)c1[nH]c2ccccc2c1NC(=O)c1ccccc1[N+](=O)[O-]	0.1	-6.0	2.0	44.0*	6.0	-2.0
O=C(Nc1nnc(SCc2ccccn2)s1)C1CC(=O)N(c2ccccc2)C1 (configuration not stated)	-3.0	28.0	40.0*	35.0	31.0	34.0
O=C(CCc1ccccc1)N1CCN(c2ccccn2)CC1	-9.4	15.0	16.0	43.0*	21.0	9.0
O=C1CCC([N+](=O)[O-])C(c2cccc(Br)c2)N1 (configuration not stated)	-10.4	-4.0	-7.0	-6.0	-6.0	-2.0
CCCCOC(=O)c1nc(Cl)c(Cl)c(N)c1Cl	-2.2	25.0	3.0	42.0*	-2.0	2.0
Cc1ccc(NC(=O)Nc2ccc(F)c(Cl)c2)cc1	-0.7	-1.0	-1.0	-5.0	0.0	1.0
Cc1ccc(C)c(N2CC(C(=O)O)CC2=O)c1 (configuration not stated)	-3.3	-2.0	0.0	-4.0	0.0	-6.0
O=C(C1CCC(Cn2c(=S)[nH]c3ccccc3c2=O)CC1)N1CCN(c2ccccn2)CC1 (configuration not stated)	-4.6	37.0	7.0	52.0*	7.0	13.0
COc1ccc(C2=Nn3c(nnc3-c3ccco3)SC2)cc1OC	-6.1	14.0	44.0*	26.0	29.0	8.0
CN(C)S(=O)(=O)N(CC(=O)Nc1ccccc1C(F)(F)F)c1ccccc1	-2.6	86.0*	19.0	·	17.0	·
